Experimental data published in PubChem BioAssay (NCATS).
Inconclusive results are not listed. A call without a number means that no potency is given here. Active and inactive are the calls of the source. The call rests on the fitted dose curve; in most records, active means well fitted inhibition curve with a large enough effect; inconclusive means small, poorly fitted or top-dose-only effect; inactive means flat fitted curve, though single readings scatter.

system: CP191; experiment: qHTS profiling for inhibitors of Plasmodium falciparum proliferation (AID 504749); further: nearly all actives have a fitted effect of over 60% in size; conditions: P. falciparum in erythrocytes, SYBR Green DNA, 72 h; series mostly up to 28.7 µM
In short: (§1)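 P. falciparum-infected erythrocytes (0.3% parasitemia, 2.5% hematocrit) incubated with compound 72 h at 37 C, 5% CO2. Parasite DNA detected by SYBR Green after lysis, overnight at room temperature; normalised to 0.29 uM artemisinin and DMSO.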
Potency means the concentration at half of the fitted maximal effect.

Structure (SMILES) | Potency
C[C@H](N)Cc1ccccc1 | inactive
C[C@]12C=CC(=O)C=C1CC[C@@H]1C2CC[C@]2(C)OC(=O)CCC12 (stereo partly specified) | inactive
OCC(O)[C@H]1O[C@@H]2O[C@H](C(Cl)(Cl)Cl)O[C@@H]2[C@H]1O (stereo partly specified) | inactive
CC1(C)[C@@H](C=C(Cl)Cl)[C@@H]1C(=O)OCc1c(F)c(F)cc(F)c1F | inactive
CC1(C)S[C@@H]2[C@H](N)C(=O)N2C1C(=O)O (stereo partly specified) | inactive
C=C1Nc2ccccc2C(=O)N1c1ccccc1C | inactive
CC1OC(O[C@H]2C[C@@H](O)[C@]3(CO)[C@@H]4C(CC[C@]3(O)C2)[C@@]2(O)CC[C@H](C3=CC(=O)OC3)[C@@]2(C)C[C@H]4O)C(O)C(O)C1O (stereo partly specified) | inactive
O=[N+]([O-])OC1CO[C@H]2C(O[N+](=O)[O-])COC12 (stereo partly specified) | inactive
CCOC(=O)/C=C(C)/C=C/CC(C)CCCC(C)C (stereo unspecified) | inactive
[S]=[Sb][S][Sb]=[S] | inactive
CN1C2CCC1C(C(=O)O)C(OC(=O)c1ccccc1)C2 (stereo unspecified) | inactive
C[C@@H]1CC[C@H]2[C@@H](C)C(=O)O[C@@H]3OC4(C)CC[C@@H]1C32OO4 (stereo partly specified) | 7.1 nM (active)
Cc1ccc2c(c1)[C@@H]1CN(C)CC[C@H]1N2 | inactive
Nc1nc(O)c(-c2ccccc2)o1 | inactive
C=CC[N+]1(C)CCC23c4c5ccc(O)c4O[C@H]2C(=O)CC[C@@]3(O)C1C5 (stereo partly specified) | inactive
OC[C@@H](O)[C@H]1O[C@@H]2OC(C(Cl)(Cl)Cl)O[C@H]2[C@H]1O (stereo partly specified) | inactive
CCCCCCC(=O)O[C@H]1CC[C@H]2[C@@H]3CCC4CC(=O)C=C(C)[C@]4(C)[C@H]3CC[C@]12C (stereo partly specified) | inactive
Cc1cc(C)cc(C(=O)OC2CC3CCC(C2)N3C)c1 (stereo unspecified) | inactive
CCCN1CCCC2Cc3nc(N)ncc3CC21 (stereo unspecified) | inactive
COc1ccc2c3c1O[C@H]1[C@@H](O)C=C[C@H]4C(C2)NCCC341 (stereo partly specified) | inactive
CCCCCC(O)C1C(=O)OC(C)C(O)\C=C/C=C\C=C/C=C\C=C(\C)C(O)C(O)C(O)CC(O)CC(O)CC(O)CC(O)CC1O (stereo unspecified) | inactive
CCCCCc1cc(O)c2c(c1)OC(C)(C)C1CC=C(C)CC21 (stereo unspecified) | 3980 nM (active)

system: CP192; experiment: as above; conditions: P. falciparum in erythrocytes, SYBR Green DNA, 72 h; series mostly up to 28.7 µM
In short: as §1

Structure (SMILES) | Potency
C[C@H](N)Cc1ccccc1 | inactive
C[C@]12C=CC(=O)C=C1CC[C@@H]1C2CC[C@]2(C)OC(=O)CCC12 (stereo partly specified) | inactive
OCC(O)[C@H]1O[C@@H]2O[C@H](C(Cl)(Cl)Cl)O[C@@H]2[C@H]1O (stereo partly specified) | inactive
CC1(C)[C@@H](C=C(Cl)Cl)[C@@H]1C(=O)OCc1c(F)c(F)cc(F)c1F | inactive
CC1(C)S[C@@H]2[C@H](N)C(=O)N2C1C(=O)O (stereo partly specified) | inactive
C=C1Nc2ccccc2C(=O)N1c1ccccc1C | inactive
CC1OC(O[C@H]2C[C@@H](O)[C@]3(CO)[C@@H]4C(CC[C@]3(O)C2)[C@@]2(O)CC[C@H](C3=CC(=O)OC3)[C@@]2(C)C[C@H]4O)C(O)C(O)C1O (stereo partly specified) | inactive
O=[N+]([O-])OC1CO[C@H]2C(O[N+](=O)[O-])COC12 (stereo partly specified) | inactive
CCOC(=O)/C=C(C)/C=C/CC(C)CCCC(C)C (stereo unspecified) | inactive
[S]=[Sb][S][Sb]=[S] | inactive
CN1C2CCC1C(C(=O)O)C(OC(=O)c1ccccc1)C2 (stereo unspecified) | inactive
C[C@@H]1CC[C@H]2[C@@H](C)C(=O)O[C@@H]3OC4(C)CC[C@@H]1C32OO4 (stereo partly specified) | 16.9 nM (active)
Cc1ccc2c(c1)[C@@H]1CN(C)CC[C@H]1N2 | inactive
Nc1nc(O)c(-c2ccccc2)o1 | inactive
C=CC[N+]1(C)CCC23c4c5ccc(O)c4O[C@H]2C(=O)CC[C@@]3(O)C1C5 (stereo partly specified) | inactive
OC[C@@H](O)[C@H]1O[C@@H]2OC(C(Cl)(Cl)Cl)O[C@H]2[C@H]1O (stereo partly specified) | inactive
CCCCCCC(=O)O[C@H]1CC[C@H]2[C@@H]3CCC4CC(=O)C=C(C)[C@]4(C)[C@H]3CC[C@]12C (stereo partly specified) | inactive
Cc1cc(C)cc(C(=O)OC2CC3CCC(C2)N3C)c1 (stereo unspecified) | inactive
CCCN1CCCC2Cc3nc(N)ncc3CC21 (stereo unspecified) | inactive
COc1ccc2c3c1O[C@H]1[C@@H](O)C=C[C@H]4C(C2)NCCC341 (stereo partly specified) | inactive
CCCCCC(O)C1C(=O)OC(C)C(O)\C=C/C=C\C=C/C=C\C=C(\C)C(O)C(O)C(O)CC(O)CC(O)CC(O)CC(O)CC1O (stereo unspecified) | inactive
CCCCCc1cc(O)c2c(c1)OC(C)(C)C1CC=C(C)CC21 (stereo unspecified) | 6010 nM (active)

system: CP194; experiment: as above; conditions: P. falciparum in erythrocytes, SYBR Green DNA, 72 h; series mostly up to 28.7 µM
In short: as §1

Structure (SMILES) | Potency
C[C@H](N)Cc1ccccc1 | inactive
C[C@]12C=CC(=O)C=C1CC[C@@H]1C2CC[C@]2(C)OC(=O)CCC12 (stereo partly specified) | inactive
OCC(O)[C@H]1O[C@@H]2O[C@H](C(Cl)(Cl)Cl)O[C@@H]2[C@H]1O (stereo partly specified) | inactive
CC1(C)[C@@H](C=C(Cl)Cl)[C@@H]1C(=O)OCc1c(F)c(F)cc(F)c1F | inactive
CC1(C)S[C@@H]2[C@H](N)C(=O)N2C1C(=O)O (stereo partly specified) | inactive
C=C1Nc2ccccc2C(=O)N1c1ccccc1C | inactive
CC1OC(O[C@H]2C[C@@H](O)[C@]3(CO)[C@@H]4C(CC[C@]3(O)C2)[C@@]2(O)CC[C@H](C3=CC(=O)OC3)[C@@]2(C)C[C@H]4O)C(O)C(O)C1O (stereo partly specified) | inactive
O=[N+]([O-])OC1CO[C@H]2C(O[N+](=O)[O-])COC12 (stereo partly specified) | inactive
CCOC(=O)/C=C(C)/C=C/CC(C)CCCC(C)C (stereo unspecified) | inactive
[S]=[Sb][S][Sb]=[S] | inactive
CN1C2CCC1C(C(=O)O)C(OC(=O)c1ccccc1)C2 (stereo unspecified) | inactive
C[C@@H]1CC[C@H]2[C@@H](C)C(=O)O[C@@H]3OC4(C)CC[C@@H]1C32OO4 (stereo partly specified) | 16.9 nM (active)
Cc1ccc2c(c1)[C@@H]1CN(C)CC[C@H]1N2 | inactive
Nc1nc(O)c(-c2ccccc2)o1 | inactive
C=CC[N+]1(C)CCC23c4c5ccc(O)c4O[C@H]2C(=O)CC[C@@]3(O)C1C5 (stereo partly specified) | inactive
OC[C@@H](O)[C@H]1O[C@@H]2OC(C(Cl)(Cl)Cl)O[C@H]2[C@H]1O (stereo partly specified) | inactive
CCCCCCC(=O)O[C@H]1CC[C@H]2[C@@H]3CCC4CC(=O)C=C(C)[C@]4(C)[C@H]3CC[C@]12C (stereo partly specified) | inactive
Cc1cc(C)cc(C(=O)OC2CC3CCC(C2)N3C)c1 (stereo unspecified) | inactive
CCCN1CCCC2Cc3nc(N)ncc3CC21 (stereo unspecified) | inactive
COc1ccc2c3c1O[C@H]1[C@@H](O)C=C[C@H]4C(C2)NCCC341 (stereo partly specified) | inactive
CCCCCC(O)C1C(=O)OC(C)C(O)\C=C/C=C\C=C/C=C\C=C(\C)C(O)C(O)C(O)CC(O)CC(O)CC(O)CC(O)CC1O (stereo unspecified) | inactive
CCCCCc1cc(O)c2c(c1)OC(C)(C)C1CC=C(C)CC21 (stereo unspecified) | 5360 nM (active)
